# The supplement of paper PMC8728848
# The sample as a whole holds a higher share of the strongest signals than the screen did.
# B1: DCIR1 (Mus musculus), Q9QZ15 (protein)
# chain: MASEITYAEVKFKNESNSLHTYSESPAAPREKPIRDLRKPGSPSLLLTSLMLLLLLLAITFLVAFIIYFQKYSQLLEEKKAAKNIMHNELNCTKSVSPMEDKVWSCCPKDWRLFGSHCYLVPTVSSSASWNKSEENCSRMGAHLVVIQSQEEQDFITGILDTHAAYFIGLWDTGHRQWQWVDQTPYEESITFWHNGEPSSGNEKCATIIYRWKTGWGWNDISCSLKQKSVCQMKKINL
# Tests used:
# Experiment in all cases: glycan array binding signal (z-score within array); higher = stronger binding
# Settings in all cases: glycan notation: IUPAC condensed, linker removed
# Gal3S6S(b1-4)GlcNAc = biological target: Gal3S6S(b1-4)GlcNAc
# Method in brief: (§1)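 Glycan array data were curated from 3228 arrays in the Consortium for Functional Glycomics database and kept only where the protein sequence was available. Glycan names were converted to IUPAC-condensed notation, and columns mapping to the same glycan were averaged. The binding signal is a within-array Z-score, averaged across arrays of the same protein sequence at different concentrations or buffers and across linkers. Negative Z-scores can be read as non-binding.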
# Gal6P(b1-4)GlcNAc = biological target: Gal6P(b1-4)GlcNAc
# Method in brief: as §1
# GalNAc(a1-3)GalNAc = biological target: GalNAc(a1-3)GalNAc
# Method in brief: as §1
# [1] = biological target: GalNAc(a1-3)GalNAc(b1-3)Gal(a1-4)Gal(b1-4)GlcNAc
# Method in brief: as §1
# [2] = biological target: GlcNAc(b1-2)[GlcNAc(b1-4)]Man(a1-3)[GlcNAc(b1-4)][GlcNAc(b1-2)Man(a1-6)]Man(b1-4)GlcNAc(b1-4)GlcNAc
# Method in brief: as §1
# [3] = biological target: GlcNAc(b1-3)Gal(b1-4)GlcNAc(b1-6)[GlcNAc(b1-3)Gal(b1-3)]GalNAc
# Method in brief: as §1
# [4] = biological target: Kdn(a2-3)Gal(b1-4)[Fuc(a1-3)]GlcNAc
# Method in brief: as §1
# [5] = biological target: Man(a1-2)Man(a1-2)Man(a1-3)Man
# Method in brief: as §1
# [6] = biological target: Man(a1-2)Man(a1-2)Man(a1-6)[Man(a1-3)]Man
# Method in brief: as §1
# [7] = biological target: Man(a1-3)[Man(a1-6)]Man(a1-6)[Man(a1-3)]Man
# Method in brief: as §1
# [8] = biological target: Neu5Ac(a2-3)Gal(b1-3)GlcNAc(b1-6)GalNAc
# Method in brief: as §1
# [9] = biological target: Neu5Ac(a2-3)Gal(b1-4)GlcNAc(b1-2)[Neu5Ac(a2-3)Gal(b1-4)GlcNAc(b1-4)]Man(a1-3)[GlcNAc(b1-4)][Neu5Ac(a2-3)Gal(b1-4)GlcNAc(b1-2)[Neu5Ac(a2-3)Gal(b1-4)GlcNAc(b1-6)]Man(a1-6)]Man(b1-4)GlcNAc(b1-4)GlcNAc
# Method in brief: as §1
# [10] = biological target: Neu5Ac(a2-3)Gal(b1-4)GlcNAc(b1-2)[Neu5Ac(a2-3)Gal(b1-4)GlcNAc(b1-6)]Man(a1-6)[Neu5Ac(a2-3)Gal(b1-4)GlcNAc(b1-2)Man(a1-3)]Man(b1-4)GlcNAc(b1-4)GlcNAc
# Method in brief: as §1
# [11] = biological target: Neu5Ac(a2-3)Gal(b1-4)GlcNAc(b1-3)Gal(b1-4)GlcNAc(b1-3)Gal(b1-4)GlcNAc
# Method in brief: as §1
# [12] = biological target: Neu5Ac(a2-3)Gal(b1-4)GlcNAc(b1-3)Gal(b1-4)GlcNAc(b1-3)[Neu5Ac(a2-3)Gal(b1-4)GlcNAc(b1-3)Gal(b1-4)GlcNAc(b1-6)]GalNAc
# Method in brief: as §1
# [13] = biological target: Neu5Ac(a2-3)Gal(b1-4)GlcNAc6S
# Method in brief: as §1
# [14] = biological target: Neu5Ac(a2-3)Gal(b1-4)[Fuc(a1-3)]GlcNAc6S
# Method in brief: as §1
# [15] = biological target: Neu5Ac(a2-6)Gal(b1-4)GlcNAc(b1-2)Man(a1-3)[Neu5Ac(a2-6)Gal(b1-4)GlcNAc(b1-2)Man(a1-6)]Man(b1-4)GlcNAc(b1-4)GlcNAc
# Method in brief: as §1
# [16] = biological target: Neu5Ac(a2-6)Gal(b1-4)GlcNAc(b1-2)Man(a1-6)[Gal(b1-4)GlcNAc(b1-2)Man(a1-3)]Man(b1-4)GlcNAc(b1-4)GlcNAc
# Method in brief: as §1
# [17] = biological target: Neu5Ac(a2-6)Gal(b1-4)GlcNAc(b1-2)Man(a1-6)[GlcNAc(b1-2)Man(a1-3)]Man(b1-4)GlcNAc(b1-4)GlcNAc
# Method in brief: as §1
# [18] = biological target: Neu5Ac(a2-6)Gal(b1-4)GlcNAc(b1-2)[Neu5Ac(a2-6)Gal(b1-4)GlcNAc(b1-4)]Man(a1-3)[GlcNAc(b1-4)][Neu5Ac(a2-6)Gal(b1-4)GlcNAc(b1-2)[Neu5Ac(a2-6)Gal(b1-4)GlcNAc(b1-6)]Man(a1-6)]Man(b1-4)GlcNAc(b1-4)GlcNAc
# Method in brief: as §1
# Neu5Ac(a2-6)GalNAc = biological target: Neu5Ac(a2-6)GalNAc
# Method in brief: as §1
# [19] = biological target: Neu5Ac(a2-6)GalNAc(b1-4)GlcNAc
# Method in brief: as §1
# [20] = biological target: Neu5Ac(a2-6)GalNAc(b1-4)GlcNAc6S
# Method in brief: as §1
# [21] = biological target: Neu5Ac(a2-8)Neu5Ac(a2-3)Gal(b1-4)GlcNAc
# Method in brief: as §1
# [22] = biological target: Neu5Ac(a2-8)Neu5Ac(a2-8)Neu5Ac(a2-3)[Gal(b1-3)GalNAc(b1-4)]Gal(b1-4)Glc
# Method in brief: as §1
# [23] = biological target: Neu5Gc(a2-3)Gal(b1-4)GlcNAc
# Method in brief: as §1
# [24] = biological target: Neu5Gc(a2-8)Neu5Ac(a2-3)Gal(b1-4)GlcNAc
# Method in brief: as §1
# [25] = biological target: Neu5Gc(a2-8)Neu5Gc(a2-6)Gal(b1-4)GlcNAc
# Method in brief: as §1
binder,measurement,setting,value
B1,glycan array binding signal (z-score),Gal3S6S(b1-4)GlcNAc,0.218
same,glycan array binding signal (z-score),Gal6P(b1-4)GlcNAc,-0.489
same,glycan array binding signal (z-score),GalNAc(a1-3)GalNAc,-0.78
same,glycan array binding signal (z-score),[1],2.31
same,glycan array binding signal (z-score),[2],-0.101
same,glycan array binding signal (z-score),[3],-0.947
same,glycan array binding signal (z-score),[4],2.92
same,glycan array binding signal (z-score),[5],-0.962
same,glycan array binding signal (z-score),[6],4.44
same,glycan array binding signal (z-score),[7],0.267
same,glycan array binding signal (z-score),[8],0.265
same,glycan array binding signal (z-score),[9],-0.887
same,glycan array binding signal (z-score),[10],0.375
same,glycan array binding signal (z-score),[11],-0.844
same,glycan array binding signal (z-score),[12],1.36
same,glycan array binding signal (z-score),[13],0.145
same,glycan array binding signal (z-score),[14],-0.532
same,glycan array binding signal (z-score),[15],-0.079
same,glycan array binding signal (z-score),[16],-0.16
same,glycan array binding signal (z-score),[17],2.04
same,glycan array binding signal (z-score),[18],-0.823
same,glycan array binding signal (z-score),Neu5Ac(a2-6)GalNAc,2.86
same,glycan array binding signal (z-score),[19],-0.517
same,glycan array binding signal (z-score),[20],-0.058
same,glycan array binding signal (z-score),[21],-1.1
same,glycan array binding signal (z-score),[22],2.88
same,glycan array binding signal (z-score),[23],-0.678
same,glycan array binding signal (z-score),[24],-1.04
same,glycan array binding signal (z-score),[25],-0.802
